The list is not random: actives were taken first. Their share in the collection is about 2.7%.
pPAFAH FP inh: inhibitors of human plasma PAF acetylhydrolase (pPAFAH) | Q13093 | recombinant pPAFAH, FP-rhodamine probe fluorescence polarization | inhibition, % at 3.39 µM | 330,000 compounds, 1.5% hits | AID 463082;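 active = inhibition above the mean inhibition across the screen plus 3 SD, cut at about 25% in these data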;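 also: inhibitors block binding of the rhodamine activity-based probe so polarization drops; 0% = enzyme with DMSO and 100% = wells lacking pPAFAH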
PAFAH2 FP inh: PAFAH2 (human) inhibition | Q99487 | recombinant PAFAH2, FP-rhodamine activity probe, fluorescence polarization | inhibition, % at 3.39 µM | 340,000 compounds, 0.99% hits | AID 492956;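 active = inhibition above the mean over all tested compounds plus 3 SD, cut at about 30% in these data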;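 also: inhibitors block probe labeling of enzyme so polarization drops; 0% = enzyme with DMSO and 100% = wells lacking PAFAH2 protein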
PAFAH1B2 inh: PAFAH1B2 (human) inhibition; 340,000 compounds, 1.2% hits; recombinant PAFAH1B2, FP-rhodamine activity probe, fluorescence polarization; AID 492953; inhibition, % at 3.39 µM;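 active = inhibition above the mean of all tested compounds plus 3 SD, cut at about 24% in these data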;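 also: 0% = enzyme with DMSO and 100% = wells lacking PAFAH1B2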
Target sequence (P68402 whole entry, looked up): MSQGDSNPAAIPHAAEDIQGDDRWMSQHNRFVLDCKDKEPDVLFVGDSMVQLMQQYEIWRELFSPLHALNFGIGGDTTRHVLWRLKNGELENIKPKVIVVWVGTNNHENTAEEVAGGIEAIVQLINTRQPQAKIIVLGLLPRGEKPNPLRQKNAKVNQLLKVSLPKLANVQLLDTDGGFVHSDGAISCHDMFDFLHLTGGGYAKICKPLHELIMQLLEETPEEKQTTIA
TCR CD3 inh: blocks the human TCR-CD3 interaction | TAMRA-labeled TCR probe fluorescence, biochemical | inhibition, % at 9.4 µM | 360,000 compounds, 0.37% hits | AID 651800; in the data active = inhibition above about 19%;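 also: recombinant mutant TCR 2C K166C tagged with TAMRA read by polarization; 0% = receptor in buffer alone and 100% = receptor with positive control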
PAFAH1B3 FP inh: PAFAH1B3 (human) inhibition; Q15102; recombinant PAFAH1B3, FP-rhodamine probe, fluorescence polarization; inhibition, % at 3.39 µM; 340,000 compounds, 0.28% hits; AID 492972;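 active = inhibition above the screen-wide average of all tested compounds plus 3 SD, cut at about 25% in these data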;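 also: 0% = enzyme with DMSO only and 100% = wells lacking PAFAH1B3 protein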
Target sequence (Q15102 whole entry, looked up): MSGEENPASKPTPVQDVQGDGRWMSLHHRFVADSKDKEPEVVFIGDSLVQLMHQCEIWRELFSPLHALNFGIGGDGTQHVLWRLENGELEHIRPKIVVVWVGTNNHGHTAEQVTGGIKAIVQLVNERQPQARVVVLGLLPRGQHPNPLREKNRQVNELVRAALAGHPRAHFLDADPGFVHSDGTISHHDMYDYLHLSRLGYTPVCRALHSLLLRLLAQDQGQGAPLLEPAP
Active calls of the source: *; nt = not tested or not shown.

SMILES	pPAFAH FP inh	PAFAH2 FP inh	PAFAH1B2 inh	TCR CD3 inh	PAFAH1B3 FP inh
Cc1nn(C)c(Oc2cccc(C(F)(F)F)c2)c1C=O	3.3	5.4	5.7	3.2	-2.9
O=C(Nc1ccccc1C(=O)O)c1cc(S(=O)(=O)Nc2cccc(F)c2)ccc1Cl	31.3*	-8.2	4.0	2.9	1.0
COc1ccccc1C(CNC(=O)c1cccc(S(=O)(=O)Nc2ccc(C)cc2)c1)N1CCCC1 (stereo not given)	30.7*	2.4	1.7	-5.9	3.6
CCC(NC(=S)NCc1ccc(F)cc1)c1ccc(C(C)C)cc1 (stereo not given)	-4.6	-7.1	28.9*	10.3	-9.0
O=C(Nc1ccc(Cl)cc1)N[C@@H]1CC[C@H](CCNS(=O)(=O)c2ccccc2F)O[C@@H]1CO	nt	nt	nt	-7.5	nt
CCN1C(=O)c2cccc3c(S(=O)(=O)Nc4ccccc4)ccc1c23	25.4*	10.7	1.9	nt	-1.6
N#C/C(=C\c1coc2ccc(O)cc2c1=O)C(=O)Nc1nc2ccccc2s1	33.1*	29.0	8.3	-17.6	2.8
O=C1C(=O)c2ccc(-c3ccccc3)cc2-c2ccccc21	18.9	51.2*	9.4	-0.7	58.0*
Cc1[nH]nc2c1C(c1ccc(F)cc1)N(c1ccccc1)C2=O (stereo not given)	nt	nt	nt	10.3	nt
COc1ccc2sc(-c3ccc(SC)cc3)c(-c3ccc(O)cc3)c2c1	16.8	0.0	1.0	-3.5	-1.3
COc1ccc(S(=O)(=O)Nc2ccc3c(c2)CC(=O)N([C@@H](C)CO)C[C@@H](C)[C@@H](CN(C)Cc2ccccc2)O3)cc1	10.8	2.6	37.6*	11.1	6.9
C[C@H]1CN([C@@H](C)CO)C(=O)CCCn2cc(nn2)CO[C@@H]1CN(C)C(=O)CCC(F)(F)F	nt	nt	nt	2.8	nt
CCN1C(=O)[C@@H]2[C@@H](c3ccc(SC4CCCCC4)cc3)N3CCC[C@@]3(C(=O)OC)[C@@H]2C1=O	28.5*	1.1	3.0	2.6	13.6
NC(=S)N/N=C/c1cccc(O)c1O	32.4*	0.4	7.3	-7.5	0.7
Cc1ccccc1CSCC1Nc2ccc(C(=O)NCCc3ccccc3)cc2NC1=O (stereo not given)	nt	nt	nt	-9.2	nt
CC(=O)OC[C@@H]1CN(Cc2ccccc2)C[C@H](n2cnc3c(NC4CCC4)ncnc32)O1	nt	nt	nt	4.1	nt
Clc1ccc(N2CCN(/N=C/c3cccnc3)CC2)cc1	5.9	2.2	28.0*	-1.1	0.2
O=C1c2ccccc2CCc2ccc(Br)cc21	2.7	-9.6	0.6	3.6	6.5
CCN(CC(=O)Nc1ccccc1OC)C(=O)CCOc1ccc(C(C)(C)C)cc1	7.7	3.8	29.9*	-10.2	-2.3
C[C@@H]1CN([C@@H](C)CO)C(=O)c2cc(Br)cnc2O[C@H]1CN(C)C(=O)Nc1ccccc1	nt	nt	nt	-0.3	nt
COc1cccc(C(=O)N[C@@H](Cc2cccnc2)C(=O)N2CCC[C@H]2C(=O)NC2CCCC2)c1	nt	nt	nt	3.0	nt
O=C(OCCOc1cccc(Cl)c1)c1ccc2ncsc2c1	5.0	20.9	-0.9	-1.9	2.5
O=S(=O)(N/N=C/c1ccc2c(c1)OCO2)c1ccc(Br)cc1	1.0	-1.1	25.6*	-0.1	7.1
Cc1ccc(S(=O)(=O)C[C@@H]2OC[C@H](Cc3ccccc3)N2S(=O)(=O)c2ccc(C)cc2)cc1	nt	nt	nt	-6.4	nt
Cc1ccccc1CN1CCN(C(=O)[C@H]2O[C@@H](n3cnc(C(N)=O)n3)[C@H](O)[C@@H]2O)CC1	nt	nt	nt	3.9	nt
SMILES	pPAFAH FP inh	PAFAH2 FP inh	PAFAH1B2 inh	TCR CD3 inh	PAFAH1B3 FP inh
COc1ccc(C(=O)NCc2ccccc2CN2CCCC2)cc1S(=O)(=O)Nc1ccc(C)cc1	25.1*	2.5	7.6	2.8	2.3
CCOc1ccccc1C(=O)N[C@H](C(=O)OCc1csc(CC(=O)Nc2ccc(C)cc2)n1)C(C)C	32.9*	8.0	-0.2	4.2	2.5
COc1cc(/C=C/c2ccc3c(Br)cc(Br)c(O)c3n2)ccc1O	34.4*	5.9	6.5	-0.3	21.6
Cc1nnc2ccc(-c3ccc(NS(=O)(=O)c4ccc(Cl)s4)cc3)nn12	26.1*	-1.1	-1.9	-2.9	3.0
CC1CCCCN1C(=O)NC1CC(=O)N(c2ccc3c(c2)OCCO3)C1 (stereo not given)	1.4	-5.9	0.6	-0.6	7.6
Cc1onc(-c2c(Cl)cccc2Cl)c1C(=O)N(C)Cc1ccccc1	8.1	2.4	1.3	-1.0	1.3
CCOC(=O)C1=C(Nc2ccc(OC)cc2)OCC1=O	-5.8	1.2	4.9	3.4	2.7
O=C(CN1C(=O)S/C(=C\c2ccc(Cl)cc2)C1=O)NNC(=O)c1ccccc1O	29.1*	7.3	2.0	32.6*	4.4
N#Cc1ccc(OCC(=O)OCCCOC(=O)COc2ccc(C#N)cc2)cc1	31.9*	3.8	18.4	1.7	4.7
Cc1cc(O)cc(=O)n1-c1ccc(OC(F)F)cc1	nt	nt	nt	-3.3	nt
Cc1cccc(-n2ncc3c(=O)[nH]c(SCC(=O)NCCC4=CCCCC4)nc32)c1	0.5	0.3	3.5	-4.7	14.3
CCOc1ccc(Br)cc1S(=O)(=O)Nc1ccc(C(=O)Nc2ccccc2OC)cc1	28.6*	-3.9	-1.4	-1.4	-5.9
COc1ccc(NC(=S)NC(=O)/C=C/c2ccco2)cc1	6.9	0.3	0.9	6.8	4.2
COc1ccc2[nH]c(C(=O)O)c(NS(=O)(=O)c3ccc(F)cc3)c2c1	3.9	5.5	27.2*	2.7	8.0
S=C1NCN(CCc2ccccc2)CN1Cc1ccccc1	-2.8	9.5	25.7*	-1.1	2.4
O=C(C[C@@H]1C/C=C\C[C@@H](Cc2ccc(F)cc2)C(=O)OC[C@@H](Cc2c[nH]c3ccccc23)NC1=O)NCCO	25.3*	3.0	21.2	-1.9	5.5
CCOC(=O)CSc1ccc(S(=O)(=O)N2CCC(C)CC2)cc1[N+](=O)[O-]	4.5	-0.4	25.7*	2.1	9.7
Cc1nc2ccccc2c(=O)n1/N=C/c1ccccc1O	1.4	-6.9	3.2	-8.2	7.7
Cc1ccc(C)c(C(O)c2ncc(-c3ccccc3)[nH]2)c1 (stereo not given)	nt	nt	nt	-2.8	nt
COC(=O)c1ccc2nc(-c3ccco3)c(Cc3cccc(F)c3)n2c1	nt	nt	nt	-4.7	nt
CCOc1ccc(S(=O)(=O)Nc2ccc(C(=O)NCCCN3CCOCC3)cc2)cc1	6.2	-0.7	0.8	5.0	2.6
CCN(CC)c1ccc(C(=C2C=CC(=[N+](CC)CC)C=C2)c2ccccc2)cc1	nt	11.4	3.2	5.1	12.5
Cc1noc(C)c1C(c1ccccc1)c1ccccc1	2.1	-3.0	28.9*	nt	0.9
C/C=C/C=C/C(=O)c1cc(C)c(OC(=O)CNC(=O)OC(C)(C)C)c(C)c1O	nt	nt	nt	1.6	nt
Cc1cccc(NS(=O)(=O)c2cccc(C(=O)NCC(c3ccco3)N3CCCCC3)c2)c1 (stereo not given)	32.7*	-3.4	-0.4	7.0	-4.3
CCN1CCc2c(sc(NC(=O)Nc3ccc(Cl)c(Cl)c3)c2C(N)=O)C1	32.5*	-5.8	7.9	6.4	9.6
O=C(N[C@H]1C/C=C\C[C@H](CC(=O)N(CCO)Cc2ccccc2)C(=O)N[C@H](Cc2c[nH]c3ccccc23)COC1=O)OCC1c2ccccc2-c2ccccc21	32.8*	9.6	-1.1	1.8	13.0
